Results taken from PubChem BioAssay (NCI).
About 83,000 compounds went through this panel and 20% of them were active in at least one assay; those are over-represented in the sample as a whole.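 Percent growth is the endpoint: 0 to 100 indicates growth inhibition (40 means 60% inhibition), 0 means no net growth, and negative values indicate cell death.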 Values without a mark were called inactive. Calls of active or inactive are those of the source. The calls were made as follows: active = growth percent below 10; inactive = the rest.

The compounds below were run on HL-60(TB) leukemia (assay: NCI-60 one-dose screen, 48 h (100 = growth as untreated, 0 = no growth, -100 = all killed)). Settings: 10 µM unless noted.

Row | SMILES | growth
1 | O=c1ncc(-c2ccc(C(F)(F)F)cc2)c(NC2CCCCCC2)[nH]1 | 23.3%
2 | O=[N+]([O-])c1cc(S(=O)(=O)Nc2ccccc2)ccc1Cl | 71.3%
3 | COc1cc(N2C(=O)[C@H](c3ccccc3)C2c2ccc(SC)cc2)cc(OC)c1OC (some centres undefined) | -45.7% (active)
4 | CCN1C(=O)N(CC)C2NC(SC)=NC21 (centres undefined) | 103%
